# Assay results: article PMC4081100, “A DNA-binding-site landscape and regulatory network analysis for NAC transcription factors in Arabidopsis thaliana”
# Target: T1, GST-ANAC092(1-176) (Arabidopsis thaliana, UniProt Q9FKA0 1-176)
# T1 sequence: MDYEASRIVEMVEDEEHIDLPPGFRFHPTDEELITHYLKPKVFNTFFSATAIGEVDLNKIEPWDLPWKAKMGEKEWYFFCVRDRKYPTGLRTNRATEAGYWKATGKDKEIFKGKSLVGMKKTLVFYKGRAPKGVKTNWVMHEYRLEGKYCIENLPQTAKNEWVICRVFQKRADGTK
# Experiment: universal protein binding microarray (PBM); transcription factors of Arabidopsis thaliana; high values mean tight binding
# Conditions: protein: recombinant; tags: GST; chain copies: 2; dsDNA, one strand shown
# Method in brief: (§1)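 For zinc-finger proteins, zinc acetate was added while GST-tagged NAC-domain, full-length or DNA-binding-domain proteins were induced in cells. Purification used glutathione–Sepharose 4B, and quantification used A280 or anti-GST western blot. Custom all-10-mer Agilent 4 × 180K arrays, made double-stranded by primer extension, each received a protein at 200 to 500 nM final in duplicate. Scoring covered gapped and ungapped 8-mers, with binding given as the normalised enrichment score (E-score).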
row,Sequence,binding signal [E-score]
1,ACGTCACT,0.383
2,ACGTTACT,0.435
3,ATACGAAA,0.393
4,CCACGCAA,0.472
5,ATACGCAA,0.485
6,TAGCGTAA,0.453
7,TAACGTGA,0.42
8,CACGTAAA,0.425
9,ACGCAACA,0.473
10,GCGTAATA,0.318
11,AAGTTACC,0.365
12,GGAAGCAA,0.318
13,ACACGATA,0.38
14,AACGTGTA,0.403
15,CACGGCAA,0.457
16,GCGTGTAA,0.444
17,ACGGAAGC,0.299
18,ACACACGC,0.37
19,CGAGGAAA,0.0746
20,ACGAGAAA,0.249

row,Sequence,binding signal [E-score]
1,ACGTAATC,0.464
2,AACGTAAT,0.293
3,CACGTTAA,0.429
4,GTGACGTA,0.447
5,CTTAAGTA,0.154
6,AATGCCGT,0.335
7,CACGCAAA,0.487
8,CTACGTAA,0.329
9,GCAAGTAA,0.339
10,GAACACGC,0.382
11,CTAAGTAA,0.2
12,CACGAAAC,0.425
13,AACACGCC,0.391
14,ATTCCGTG,0.408
15,ATACGTAA,0.462
16,CACGTAAG,0.449
17,TACACGCA,0.467
18,TACGTTAA,0.43
19,GTACGTTA,0.42

# Target: GST-NTL6(1-168) (Arabidopsis thaliana, UniProt Q9SCK6 1-168)
# Experiment: as above
# Conditions: protein: recombinant; tags: GST; chain copies: 2; dsDNA, one strand shown
# Method in brief: as §1
# GST-NTL6(1-168), sequence (Q9SCK6 1-168): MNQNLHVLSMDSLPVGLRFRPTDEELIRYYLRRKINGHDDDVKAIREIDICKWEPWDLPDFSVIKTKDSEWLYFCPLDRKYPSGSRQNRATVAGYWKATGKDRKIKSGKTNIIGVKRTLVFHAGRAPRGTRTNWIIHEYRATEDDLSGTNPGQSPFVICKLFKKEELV
row,Sequence,binding signal [E-score]
1,ACGTCACT,0.0658
2,ACGTTACT,0.0863
3,ATACGAAA,0.184
4,CCACGCAA,0.116
5,ATACGCAA,0.0867
6,TAGCGTAA,0.123
7,TAACGTGA,0.0647
8,CACGTAAA,0.0987
9,ACGCAACA,0.0917
10,GCGTAATA,0.0582
11,AAGTTACC,0.308
12,GGAAGCAA,0.36
13,ACACGATA,0.127
14,AACGTGTA,0.0638
15,CACGGCAA,0.0683
16,GCGTGTAA,0.0655
17,ACGGAAGC,0.0877
18,ACACACGC,0.0666
19,CGAGGAAA,0.138
20,ACGAGAAA,0.265

row,Sequence,binding signal [E-score]
1,ACGTAATC,0.0901
2,AACGTAAT,0.183
3,CACGTTAA,0.0985
4,GTGACGTA,0.0989
5,CTTAAGTA,0.416
6,AATGCCGT,0.0523
7,CACGCAAA,0.107
8,CTACGTAA,0.0836
9,GCAAGTAA,0.409
10,GAACACGC,0.0566
11,CTAAGTAA,0.49
12,CACGAAAC,0.112
13,AACACGCC,0.094
14,ATTCCGTG,0.129
15,ATACGTAA,0.175
16,CACGTAAG,0.068
17,TACACGCA,0.0803
18,TACGTTAA,0.14
19,GTACGTTA,0.0779

# Target: T2, GST-ANAC019 NAC domain (Arabidopsis thaliana, UniProt Q9C932 14-162)
# T2 sequence: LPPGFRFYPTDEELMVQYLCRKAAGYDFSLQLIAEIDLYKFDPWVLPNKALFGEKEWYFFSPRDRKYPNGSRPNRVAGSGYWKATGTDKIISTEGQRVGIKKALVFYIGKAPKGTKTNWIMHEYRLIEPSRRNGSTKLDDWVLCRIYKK
# Experiment: as above
# Conditions: protein: recombinant; tags: GST; chain copies: 2; dsDNA, one strand shown
# Method in brief: as §1
row,Sequence,binding signal [E-score]
1,ACGTCACT,0.365
2,ACGTTACT,0.287
3,ATACGAAA,0.166
4,CCACGCAA,0.383
5,ATACGCAA,0.429
6,TAGCGTAA,0.0774
7,TAACGTGA,0.144
8,CACGTAAA,0.43
9,ACGCAACA,0.408
10,GCGTAATA,0.0565
11,AAGTTACC,0.155
12,GGAAGCAA,0.117
13,ACACGATA,0.324
14,AACGTGTA,0.165
15,CACGGCAA,0.471
16,GCGTGTAA,0.297
17,ACGGAAGC,0.436
18,ACACACGC,0.169
19,CGAGGAAA,0.0533
20,ACGAGAAA,0.324

row,Sequence,binding signal [E-score]
1,ACGTAATC,0.453
2,AACGTAAT,0.266
3,CACGTTAA,0.125
4,GTGACGTA,0.375
5,CTTAAGTA,0.0907
6,AATGCCGT,0.428
7,CACGCAAA,0.421
8,CTACGTAA,0.352
9,GCAAGTAA,0.211
10,GAACACGC,0.289
11,CTAAGTAA,0.0529
12,CACGAAAC,0.358
13,AACACGCC,0.238
14,ATTCCGTG,0.438
15,ATACGTAA,0.476
16,CACGTAAG,0.463
17,TACACGCA,0.415
18,TACGTTAA,0.0653
19,GTACGTTA,0.0888

# Target: T3, GST-ANAC055(1-171) (Arabidopsis thaliana, UniProt Q9LDY8 1-171)
# T3 sequence: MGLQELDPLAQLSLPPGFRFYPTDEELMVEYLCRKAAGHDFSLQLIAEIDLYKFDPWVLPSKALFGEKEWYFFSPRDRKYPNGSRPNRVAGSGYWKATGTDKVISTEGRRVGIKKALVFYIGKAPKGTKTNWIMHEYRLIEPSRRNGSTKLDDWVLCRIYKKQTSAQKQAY
# Experiment: as above
# Conditions: protein: recombinant; tags: GST; chain copies: 2; dsDNA, one strand shown
# Method in brief: as §1
row,Sequence,binding signal [E-score]
1,ACGTCACT,0.342
2,ACGTTACT,0.155
3,ATACGAAA,0.202
4,CCACGCAA,0.363
5,ATACGCAA,0.397
6,TAGCGTAA,0.173
7,TAACGTGA,0.213
8,CACGTAAA,0.414
9,ACGCAACA,0.35
10,GCGTAATA,0.189
11,AAGTTACC,0.0803
12,GGAAGCAA,0.136
13,ACACGATA,0.261
14,AACGTGTA,0.2
15,CACGGCAA,0.44
16,GCGTGTAA,0.222
17,ACGGAAGC,0.374
18,ACACACGC,0.199
19,CGAGGAAA,0.139
20,ACGAGAAA,0.419

row,Sequence,binding signal [E-score]
1,ACGTAATC,0.411
2,AACGTAAT,0.32
3,CACGTTAA,0.243
4,GTGACGTA,0.36
5,CTTAAGTA,0.178
6,AATGCCGT,0.391
7,CACGCAAA,0.348
8,CTACGTAA,0.295
9,GCAAGTAA,0.198
10,GAACACGC,0.237
11,CTAAGTAA,0.0945
12,CACGAAAC,0.343
13,AACACGCC,0.253
14,ATTCCGTG,0.448
15,ATACGTAA,0.451
16,CACGTAAG,0.441
17,TACACGCA,0.382
18,TACGTTAA,0.154
19,GTACGTTA,0.226

# Target: T4, GST-ATAF1 NAC domain (Arabidopsis thaliana, UniProt Q39013 7-158)
# T4 sequence: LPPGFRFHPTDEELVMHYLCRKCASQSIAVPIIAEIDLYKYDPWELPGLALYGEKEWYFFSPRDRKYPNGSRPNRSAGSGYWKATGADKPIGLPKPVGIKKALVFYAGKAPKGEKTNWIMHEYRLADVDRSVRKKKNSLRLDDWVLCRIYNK
# Experiment: as above
# Conditions: protein: recombinant; tags: GST; chain copies: 2; dsDNA, one strand shown
# Method in brief: as §1
row,Sequence,binding signal [E-score]
1,ACGTCACT,0.354
2,ACGTTACT,0.282
3,ATACGAAA,0.259
4,CCACGCAA,0.235
5,ATACGCAA,0.336
6,TAGCGTAA,0.281
7,TAACGTGA,0.208
8,CACGTAAA,0.332
9,ACGCAACA,0.292
10,GCGTAATA,0.0519
11,AAGTTACC,0.142
12,GGAAGCAA,0.137
13,ACACGATA,0.267
14,AACGTGTA,0.266
15,CACGGCAA,0.364
16,GCGTGTAA,0.201
17,ACGGAAGC,0.289
18,ACACACGC,0.135
19,CGAGGAAA,0.152
20,ACGAGAAA,0.184

row,Sequence,binding signal [E-score]
1,ACGTAATC,0.38
2,AACGTAAT,0.359
3,CACGTTAA,0.219
4,GTGACGTA,0.39
5,CTTAAGTA,0.207
6,AATGCCGT,0.342
7,CACGCAAA,0.292
8,CTACGTAA,0.316
9,GCAAGTAA,0.151
10,GAACACGC,0.19
11,CTAAGTAA,0.107
12,CACGAAAC,0.261
13,AACACGCC,0.0901
14,ATTCCGTG,0.3
15,ATACGTAA,0.407
16,CACGTAAG,0.349
17,TACACGCA,0.369
18,TACGTTAA,0.243
19,GTACGTTA,0.325
